Screening data deposited in PubChem by several laboratories.
MPTP inh – inhibitors of mitochondrial permeability transition pore; AID 602449; inhibition, % at 10 µM; hit rate 1.4% among 360,000; isolated mouse mitochondria, Ca2+ swelling absorbance, 30 min;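 active = inhibition of 50% or more, scaled per plate between neutral and stimulator controls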
NR3A LBD binder – modulators (binders) of human NR3A ligand-binding domain; NR3A LBD differential scanning fluorimetry, Tm shift; 0% = protein alone, 100% = glycine-bound protein; hit rate 2.5% among 340,000; Tm shift relative to glycine control, % at 25 µM; AID 1259313;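 active = melting temperature shift of at least 10% of the positive control shift, at one fixed dose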
CSC inhib – cancer stem cell inhibition | cancer stem cell-like cells viability, luminescence | inhibition, % at 7.5 µM | hit rate 1.1% among 300,000 | AID 2717; in the data active = inhibition above about 75%; inconclusive = no clear call, values can overlap the other calls; tested in HMLE shEcad cells
Mdm2-MdmX inh – human Mdm2/MdmX binding inhibition | O15151+Q00987 | SaOS-2 split-luciferase Mdm2/MdmX complementation, luminescence | inhibition, % at 8 µM | hit rate 3% among 330,000;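 active = inhibition of at least 50% at 8 µM in the primary screen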
Beta cell apopt – beta cell apoptosis inhibition | INS-1E cytokine-induced death, ATP luminescence, 48 h; percent of positive-control rescue, neutral wells zero | protection from apoptosis, % (no concentration beside the values) | hit rate 0.8% among 300,000 | AID 435005;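 active = Every replicate reaches about 75%, or at least half do and their mean reaches it too, limit read from the data; inconclusive = At least half of replicates reach the limit but their mean does not; inactive = Under half of replicates reach the limit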;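 note: higher means more ATP so stronger rescue from cytokine killing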
SKKanGAS inh – inhibitors of SKKanGAS S. pyogenes growth in kanamycin (SK-promoter or general growth effect); BacTiter-Glo, 6 h; inhibition, % at 7.5 µM; hit rate 1.3% among 300,000;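 active = mean replicate score, as percent of positive control median, at least 50; inconclusive = mean below 50 but one replicate at or above 50; inactive = mean and every replicate below 50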;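 note: strain carries kanamycin resistance gene driven by streptokinase promoter and grows in 40 µg/ml kanamycin; loss of luminescence reflects streptokinase promoter inhibition or plain growth inhibition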
MPTP counter – Rhodamine 123 counter-screen of mitochondrial pore hits; shares compounds with MPTP inh; isolated mitochondria, membrane potential, Rhodamine 123 fluorescence; inhibition, % at 10 µM; hit rate 78% among 5,000; AID 624504; in the data active = inhibition above about 22%
MPTP abs DR – MPTP inhibition, dose response swelling confirmation | isolated mitochondria swelling, absorbance | AID 651561 | IC50, µM | hit rate 58% among 780 | shares compounds with MPTP inh; in the data active = IC50 below about 20 µM
MPTP counter DR – active in counter-screen for permeability transition pore inhibitors. IC50, µM. shares compounds with MPTP inh. isolated mitochondria counterscreen, fluorescence read-out. hit rate 49% among 780. AID 651564; in the data active = IC50 below about 80 µM
A number is an active result; . = inactive; ? = inconclusive; / = no result shown. A selection: hits, their analogues and other compounds. The true share with any hit is near 6.9%.

SMILES	MPTP inh	NR3A LBD binder	CSC inhib	Mdm2-MdmX inh	Beta cell apopt	SKKanGAS inh	MPTP counter	others
O=[N+]([O-])c1ccc2nc(-c3ccccc3[N+](=O)[O-])[nH]c2c1	.	.	.	.	.	.	/
O=C(c1ccccc1Oc1ccc(C(F)(F)F)cc1[N+](=O)[O-])N1CCOCC1	.	.	.	.	.	.	/
Cc1ccc2nc(/C(C#N)=C\c3ccc(Oc4ccc([N+](=O)[O-])cn4)cc3)[nH]c2c1	65.3	11.7	.	/	.	/	.	MPTP abs DR=.;MPTP counter DR=10.3
CC(=O)c1ccc(N2CCN(C(=S)Nc3ccc(Cl)c(Cl)c3)CC2)cc1	94.1	.	.	.	/	.	76.9
O=C(Nc1nc(-c2ccccn2)cs1)C12CC3CC(CC(O)(C3)C1)C2	.	.	.	.	.	?	/
CCOc1ccc(N(C)S(=O)(=O)c2c[nH]c(C(=O)OC)c2)cc1	.	.	.	.	/	.	/
COC(=O)c1nc(NC(=O)c2ccc(Br)cc2)n[nH]1	77	.	.	.	.	.	.	MPTP abs DR=.;MPTP counter DR=.
O=C(Cc1cccs1)Nc1cccc(-c2nc3cc4ccccc4cc3[nH]2)c1	90	28	99	/	.	72	37
Cc1ccccc1NC(=S)NC(NC(=O)COc1ccccc1)C(Cl)(Cl)Cl (centres undefined)	80.1	.	.	.	.	.	82.9
Cc1ccc(-c2nsc(SCC(=O)Nc3ccc4c(c3)OCO4)n2)cc1	95.5	.	.	.	.	.	88.6
S=C(Nc1cccc(Cl)c1)NC1CCCCC1	99	.	.	.	.	.	108
O=S(=O)(c1ccc2c(c1)OCCO2)N1CCN(c2ncnc3sccc23)CC1	103.2	.	.	.	80.9	.	89.5
Cc1cc(C)c(N2CCN(S(=O)(=O)N3CCCCCC3)CC2)c(C)c1	79	.	/	.	.	.	.	MPTP abs DR=.;MPTP counter DR=17
O=C(O)/C=C/c1cn(Cc2ccccc2)nc1-c1ccccc1	.	.	.	.	.	.	/
COc1ccc(OC)c(/C=C2\SC(=S)N(NS(=O)(=O)c3ccccc3)C2=O)c1	.	.	.	.	.	.	/
O=S(=O)(c1ccc(NC(=S)N/N=C/c2ccc(N3CCOCC3)cc2)cc1)N1CCOCC1	.	.	.	.	.	.	/
Cc1ccc(S(=O)(=O)N2CCN(c3ncnc4sccc34)CC2)cc1C	89.6	.	/	.	/	/	93.6
CCc1ccc(OCC(=O)NC(NC(=S)Nc2ccccc2)C(Cl)(Cl)Cl)cc1 (centres undefined)	80.2	23.0	/	.	.	.	87.8
Cc1ccc(C(=O)c2ccccc2C(=O)OCC(=O)N2C(C)CCCC2C)cc1 (centres undefined)	.	.	.	.	.	/	/
O=C1c2cc(Cl)ccc2OC2(CCNCC2)C12CC(c1ccccc1)=NO2 (centres undefined)	71	.	.	.	.	.	.	MPTP abs DR=8.9;MPTP counter DR=.
CCN(CC)CC#CCC(C)(c1ccccc1)c1ccccc1	59	.	.	.	.	.	.	MPTP abs DR=.;MPTP counter DR=28
CC(C)c1cc(C(=O)NNC(=S)NCc2ccco2)c(O)c(C(C)C)c1	85.2	19.4	.	.	.	.	83.3
COc1cccc(OCC(=O)NNC(=S)Nc2ccc(Cl)cc2Cl)c1	68	.	.	.	.	.	99
O=C(Nc1ccc([N+](=O)[O-])cc1)Nc1ccc2c(c1)OCCO2	95	21	.	.	.	.	90
Cc1nnsc1C(=O)NC(=O)Nc1ccc(F)c(Cl)c1	59	.	.	.	.	.	76
O=C(CN(C(=O)C1CSC(=O)C1)c1cccc(F)c1)NCc1ccc2c(c1)OCO2 (centres undefined)	.	.	.	.	.	.	/
CCNS(=O)(=O)c1ccc(Br)c(C(=O)OC(C)C(=O)NCC2CCCCC2)c1 (centres undefined)	.	.	/	.	.	/	/
COc1ccc(/C=C(\NC(=O)c2ccc(C)cc2)C(=O)N2CCCCC2)cc1	.	.	.	.	.	.	/
Cc1csc(N=Nc2ccc(N(C)C)cc2)[n+]1[O-]	68	/	/	/	/	/	.	MPTP abs DR=.;MPTP counter DR=.
CC(=O)C1=CCC(c2ccccc2)N(S(C)(=O)=O)C1 (centres undefined)	.	/	/	/	/	/	/
